Assay outcomes: PubChem, National Center for Advancing Translational Sciences (NCATS)
Compounds with a hit are over-represented: about 2.4% of the library has one in this group of screens.
Tb PFK inh-1: T. brucei PFK enzyme inhibition; O15648; T. brucei PFK, ADP-Glo luminescence; Potency, µM (series often up to 57.5 µM), without a hit: at the highest dose activity, negative = inhibition, hits mostly inhibitors; hit rate 0.17% among 330,000; AID 485367;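 further: 0% = uninhibited 1x PFK enzyme wells and -100% = no-enzyme wells; nearly all actives have a fitted effect of over 60% in size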
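Compounds were pin-transferred as a titration series up to 57 uM into substrate buffer (0.5 mM F6P, 0.1 mM ATP, pH 8.0), then 1.25 nM PFK was added and reactions ran 45 min before ADP-Glo detection.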
Tb PGK inh: T. brucei PGK inhibition. PGK/GAPDH coupled, Kinase-Glo luminescence, 60 min. Potency, µM (titrated, usually from 57.5 µM), inactives show top-dose activity change, negative = inhibition, actives largely listed as inhibitors. P07378. hit rate 0.043% among 380,000. AID 602233; further: on the % scale 0 is the no-effect control and ±100 the full control effect; nearly all actives have a fitted effect of over 60% in size
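Luminescent ATP detection (Kinase-Glo Plus) follows a 60-minute room-temperature incubation, with wells lacking PGK as controls. Buffer: 100 mM TEA (pH 7.6), 5 mM MgCl2, 0.01% Tween-20. Coupling enzyme GAPDH (100 nM final) supplies unstable 1,3-BPG in-well.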
Rango release inh: prevents RanGTP from dissociating the Rango-importin beta complex; O95149+P62826; Biochemical FRET Rango-importin beta, RanGTP-induced dissociation; Potency, µM (series often up to 46.1 µM), for the others: at the highest dose activity change, negative = inhibition; hit rate 0.071% among 340,000; calls by dose curve; further: % of control where 0% means no effect; nearly all actives have a fitted effect of over 45% in size
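Compounds sat 5 min at room temperature with 0.1 uM Rango biosensor plus 0.25 uM importin beta, then FRET pre-read. RanGTP-RCC1 (0.6 uM Ran, 2mM GTP, 0.2 uM RCC1) added for 45 min, and the CFP/YFP post-read measured blocked complex dissociation.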
Rango complex inh: prevents formation of the Rango-importin beta complex. Q14974. Rango CFP/YFP FRET sensor + importin beta, 45 min. Potency, µM (titrated, usually from 92.2 µM), inactives show at the top dose inhibition of complex formation. hit rate 0.031% among 340,000. AID 540263; calls by dose curve;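 further: 0% = DMSO wells and 100% = buffer wells lacking importin beta; nearly all actives have a fitted effect of over 15% in size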
Target sequence (Q14974 whole entry, looked up): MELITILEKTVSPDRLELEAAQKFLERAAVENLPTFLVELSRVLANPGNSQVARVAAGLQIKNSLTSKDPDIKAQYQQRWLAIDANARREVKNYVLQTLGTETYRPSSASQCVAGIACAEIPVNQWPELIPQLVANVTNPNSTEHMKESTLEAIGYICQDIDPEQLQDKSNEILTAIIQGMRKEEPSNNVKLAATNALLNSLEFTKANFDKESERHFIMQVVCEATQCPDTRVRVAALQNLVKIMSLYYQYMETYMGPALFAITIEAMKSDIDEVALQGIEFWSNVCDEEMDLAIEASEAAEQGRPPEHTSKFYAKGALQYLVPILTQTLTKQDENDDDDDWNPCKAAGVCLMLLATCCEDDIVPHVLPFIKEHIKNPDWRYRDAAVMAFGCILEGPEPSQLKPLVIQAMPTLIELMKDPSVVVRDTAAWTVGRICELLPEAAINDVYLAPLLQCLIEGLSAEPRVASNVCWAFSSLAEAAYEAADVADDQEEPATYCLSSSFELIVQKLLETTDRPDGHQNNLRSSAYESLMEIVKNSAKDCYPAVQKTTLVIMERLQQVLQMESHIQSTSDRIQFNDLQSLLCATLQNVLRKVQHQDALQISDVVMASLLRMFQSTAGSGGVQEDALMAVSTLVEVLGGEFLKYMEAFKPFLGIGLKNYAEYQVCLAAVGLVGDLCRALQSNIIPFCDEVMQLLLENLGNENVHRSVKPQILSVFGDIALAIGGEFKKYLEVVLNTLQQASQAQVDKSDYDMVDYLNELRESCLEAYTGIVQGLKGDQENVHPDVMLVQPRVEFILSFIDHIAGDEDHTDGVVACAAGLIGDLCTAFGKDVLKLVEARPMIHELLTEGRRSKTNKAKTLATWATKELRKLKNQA
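Inhibition scored from the CFP 486 nm/YFP 530 nm FRET ratio 45 min after adding 0.125 microM importin beta to 50 nM Rango biosensor preincubated 5 min with compound (room temperature, PBS with DTT, Tween-20, BSA). No-importin wells as positive control.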
ELG1 repair inh: inhibitors of ELG1-dependent DNA repair in HEK293T cells; HEK293T ELG1-luciferase reporter, luminescence, 16 h; DNA damage induced by 5-fluorouridine; Potency, µM (titrated, usually from 46.1 µM), without a hit: at the highest dose activity change, negative = inhibition, most hits filed as inhibitors; hit rate 2.3% among 330,000; AID 504467; further: on the % scale 0 is the no-effect control and ±100 the full control effect; nearly all actives have a fitted effect of over 55% in size
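Step one: seed 2,000 cells per well. Step two: pin-transfer compound or DMSO alongside 5-fluorouridine. Step three: incubate 16 hr, 37 °C, 5% CO2. Step four: add ONE-Glo, wait 30 min, read luminescence.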
PKM2 act: activators of human pyruvate kinase M2. P14618. purified PKM2, Kinase-Glo ATP luminescence, activation; response scale: 0% is enzyme alone, no compound. Potency, µM (top dose mostly 57.5 µM), for the others: at the top dose activation, actives largely listed as activators. hit rate 0.34% among 260,000; further: on the % scale 0 is the no-effect control and ±100 the full control effect; nearly all actives have a fitted effect of over 55% in size
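Purified hPK-M2 (>95% pure) converted ADP (0.1 mM final) to ATP with 0.5 mM PEP in 50 mM imidazole pH7.2, KCl, MgCl2, Tween 20, BSA; 1 h at room temperature. ATP detected by Kinase-Glo luminescence.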
TbPFK ATP: orthogonal confirmation of T. brucei phosphofructokinase inhibitors; Tb PFK enzyme, ATP depletion, Kinase-Glo Plus luminescence; shares compounds with Tb PFK inh-1; AID 504636; Potency, µM (highest dose often 57.5 µM), without a hit: top-dose inhibition; hit rate 47% among 1,100; calls by dose curve; further: nearly all actives have a fitted effect of over 60% in size
Tb PFK inh-2: validation of T. brucei phosphofructokinase inhibitors | hit rate 41% among 1,100 | purified T. brucei PFK, ADP-Glo luminescence, 45 min | Potency, µM (doses to about 57.5 µM), for the others: at the highest dose activity change, negative = inhibition, most hits filed as inhibitors | shares compounds with Tb PFK inh-1;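 further: plate controls were full PFK enzyme control for no effect and no enzyme control for full effect; nearly all actives have a fitted effect of over 60% in size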
The depositor's hits bear a star; i = inactive; ? = inconclusive; nt = not tested or not shown; [ ] = dose if it differs, or a comment. Unless noted, the call rests on the fitted dose curve; in most records, active means well fitted curve in the direction sought with a large enough effect; inconclusive means small, poorly fitted or top-dose-only effect, or another doubt; inactive means no such curve, though single readings can be large; an effect the other way counts as inactive or inconclusive. Potency means the concentration at half of the fitted maximal effect.

SMILES	Tb PFK inh-1	Tb PGK inh	Rango release inh	Rango complex inh	ELG1 repair inh	PKM2 act	TbPFK ATP	Tb PFK inh-2
COc1ccc(NC(=S)NC(NC(=O)CF)C(Cl)(Cl)Cl)cc1[N+](=O)[O-] (stereo not drawn)	0%	-6%	-9%	3%	2%	nt	nt	nt
Cc1ccc(NCc2ccc(O)c3ncccc23)cc1	?	-10%	0%	3%	-11%	9%	18%	-11%
CC(C)[C@@H]1NC(=O)c2cc([N+](=O)[O-])cc(I)c2NCCCC[C@@H](C(=O)NC(CC(=O)O)C(N)=O)NC(=O)[C@H](CO)NC1=O (stereo partly drawn)	?	nt	nt	nt	6%	6%	nt	nt
CS(=O)(=O)NNC(=O)C1Cc2c(ccc3ccccc23)O1 (stereo not drawn)	?	2%	-7%	2%	13%	nt	-28%	?
Oc1cc2c(cc1O)[C@@H](c1ccccc1)CNCC2	12µM*	-4%	-6%	2%	11%	12%	1.9µM*	4.8µM*
COc1ccc(N=C2S/C(=C\c3ccc(OCC(=O)O)cc3)C(=O)N2CCc2c[nH]c3ccccc23)cc1	1.1µM*	-16%	-17%	?	?	2.8µM*	?	?
Cc1ccc2c(c1)sc(C)[n+]2CCCS(=O)(=O)[O-]	?	-1%	12%	0%	15%	-3%	-16%	1%
CCn1cc(C(=O)N[C@@H](C)C(=O)OC)c(=O)c2cc3c(cc21)OCO3	14%	-1%	-3%	-1%	?	nt	nt	nt
Cc1cccc(-n2c(/C=C/c3cn(C)c4ccccc34)nc3ccccc3c2=O)c1	nt	i	nt	nt	nt	nt	nt	nt
FC(F)(F)c1cccc(NC(=S)Nc2ccc(Cl)c(Cl)c2)c1	9.5µM*	-1%	3%	?	?	-10%	?	?
O=C(Nc1nc(-c2ccco2)c(-c2ccco2)s1)c1cnccn1	12µM*	-14%	-9%	0%	3%	nt	1%	0%
NC(=O)N/N=C1\c2ccccc2-c2c(C(N)=O)cccc21	?	-8%	2%	-6%	3%	nt	11%	-4%
CNC(=O)O/N=C(\C)Cc1nnn(-c2cc(C)on2)n1	1%	9%	2%	5%	-6%	-2%	nt	nt
COc1cccc(-n2c(/C=C/c3ccccc3O)nc3ccccc3c2=O)c1	nt	9%	nt	nt	nt	nt	nt	nt
CC(=O)n1cc(C(C[N+](=O)[O-])SCCN)c2ccccc21 (stereo not drawn)	?	3%	-21%	0%	?	18%	-20%	?
Nc1nnc(Cc2cccc(Br)c2)s1	?	-4%	-6%	2%	-4%	3%	21µM*	30µM*
O=C(N/N=C\c1ccc[nH]1)C1COc2ccccc2O1 (stereo not drawn)	24µM*	-9%	-1%	6%	6%	-2%	9.5µM*	19µM*
COc1ccccc1-c1nn2c(=O)cc(CN3CCN(C(=O)COc4ccccc4Cl)CC3)nc2s1	nt	9%	nt	nt	nt	nt	nt	nt
CC1=C(C(=O)O)N2C(=O)C(NC(=O)CCCC(=O)O)C2SC1 (stereo not drawn)	-1%	i	2%	0%	6%	-9%	nt	nt
O=C(N/N=C/c1ccco1)C1COc2ccccc2O1 (stereo not drawn)	?	-10%	0%	-4%	?	-3%	?	?
COCCn1c(SCCN2CCOCC2)nc2c1c(=O)[nH]c(=O)n2C	?	-4%	1%	2%	1%	0%	21µM*	34µM*
CN1C(=O)N(C)C(=O)C2(Sc3ccccc3C2=O)C1=O	4%	nt	-19%	-1%	2%	1%	nt	nt
CCn1c(SCC(=O)Nc2nncs2)nnc1-c1ccco1	4%	-8%	-7%	-2%	-4%	nt	nt	nt
Cc1cc(C)c(NC(=S)NCC2CCN(C(C)c3ccccc3)C2)c(C)c1 (stereo not drawn)	?	-8%	14%	-2%	-7%	2%	7.6µM*	15µM*
COC(=O)c1ccc(NC(=O)c2cccn(Cc3ccccc3C)c2=O)cc1	nt	-8%	nt	nt	nt	nt	nt	nt
SMILES	Tb PFK inh-1	Tb PGK inh	Rango release inh	Rango complex inh	ELG1 repair inh	PKM2 act	TbPFK ATP	Tb PFK inh-2
Clc1nssc1=Nc1nncs1	4.3µM*	-3%	8%	-3%	6%	nt	12µM*	9.5µM*
O=c1c2ccccc2nc(/C=C/c2cccc3ccccc23)n1-c1ccc(Cl)cc1	nt	-10%	nt	nt	nt	nt	nt	nt
Cc1ccc(NC(=O)c2ncn(CC(=O)NCc3ccc4c(c3)OCO4)n2)cc1C	-4%	-3%	-2%	-3%	?	nt	nt	nt
O=c1c2ccccc2nc(/C=C\c2ccccc2F)n1-c1ccc(O)cc1	nt	7%	nt	nt	nt	nt	nt	nt
CC(O)CNc1ccc([N+](=O)[O-])c2cccnc12 (stereo not drawn)	0%	-1%	-3%	1%	7%	-8%	nt	nt
Cc1ccc(Cc2cnc(NC(=O)CN3CCOCC3)s2)cc1Cl	?	3%	-2%	0%	-7%	0%	24µM*	30µM*
CCc1ccc(OCC(=O)N2CCN(CCc3ccccn3)CC2)cc1	nt	i	nt	nt	nt	nt	nt	nt
CN1CCc2cc3c(cc2C1)OCO3	nt	-8%	-15%	0%	nt	nt	nt	nt
Cc1noc(C)c1COc1ccc(C(=O)NNC(=O)c2ccccc2O)cc1	5.4µM*	i	0%	5%	-8%	nt	7%	6%
O=c1ccsn1Cc1ccccc1	11µM*	-2%	5%	0%	0%	5µM*	16%	11µM*
CC(=O)Nc1ccccc1C(=O)OCC(=O)c1ccc2c(c1)OCCO2	9%	-11%	-8%	5%	?	-8%	nt	nt
O=C(/C=C/c1ccccc1)Nc1cccc(S(=O)(=O)Nc2ccccc2F)c1	6.7µM*	-7%	-11%	0%	-5%	-31%	4.3µM*	6µM*
O=C(COC(=O)Cc1ccc(F)cc1)Nc1ccc2[nH]c(=O)[nH]c2c1	?	i	10%	1%	20%	nt	?	?
CCOc1cc(C(=O)OCc2ccc([N+](=O)[O-])cc2)ccc1OCC(=O)N1CCOCC1	?	i	-3%	4%	?	nt	15µM*	27µM*
CCOc1cc(/C=C\[N+](=O)[O-])ccc1OCC(=O)Nc1ccccc1C	?	8%	-23%	-1%	?	?	-29%	?
C=C(C)C(=O)Nc1cccc(C2=NOC3(C2)C[C@@H](C(N)=O)N(C(=O)/C(C)=C/C)C3)c1 (stereo partly drawn)	3.4µM*	?	1%	-7%	14%	-3%	0.19µM*	0.17µM*
